Assay outcomes as filed in PubChem BioAssay.
TDP1 inh – qHTS Assay for Inhibitors of Tyrosyl-DNA Phosphodiesterase (TDP1). Tyrosyl-DNA phosphodiesterase 1 (Homo sapiens), Q9NUW8. 0.28% of 350,000 active. recombinant TDP1, AlphaScreen DNA substrate cleavage. Potency, µM (doses to about 130 µM), for the others: at the highest dose activity change, negative = inhibition, hits mostly inhibitors; note: potency is the fitted concentration of half-maximal effect; % is set by controls: 0 for no effect and ±100 for the full control effect; nearly all actives have a fitted effect of over 40% in size
Target sequence (Q9NUW8 whole entry, looked up): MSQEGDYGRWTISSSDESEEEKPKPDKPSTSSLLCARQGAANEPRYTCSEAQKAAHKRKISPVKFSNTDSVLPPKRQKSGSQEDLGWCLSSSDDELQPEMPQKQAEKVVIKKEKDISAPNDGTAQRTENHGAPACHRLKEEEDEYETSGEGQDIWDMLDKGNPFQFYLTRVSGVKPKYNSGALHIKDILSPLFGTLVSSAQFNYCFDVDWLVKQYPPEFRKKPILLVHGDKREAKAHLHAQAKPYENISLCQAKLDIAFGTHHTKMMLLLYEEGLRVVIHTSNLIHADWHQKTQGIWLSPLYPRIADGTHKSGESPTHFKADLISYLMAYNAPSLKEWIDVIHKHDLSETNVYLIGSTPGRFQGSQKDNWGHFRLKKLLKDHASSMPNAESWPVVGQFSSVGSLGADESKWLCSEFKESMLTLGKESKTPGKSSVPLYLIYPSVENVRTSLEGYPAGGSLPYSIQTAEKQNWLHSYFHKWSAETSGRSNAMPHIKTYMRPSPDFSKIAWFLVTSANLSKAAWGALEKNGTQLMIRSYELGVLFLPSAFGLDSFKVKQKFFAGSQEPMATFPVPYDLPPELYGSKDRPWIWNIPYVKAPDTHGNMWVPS
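Enzyme-compound mixtures sat 15 min at room temperature, followed by a 5 min reaction with 15 nM final substrate and 10 min with AlphaScreen beads. Recombinant human Tdp1 was used at 1 nM final.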
DT40 TDP1 CPT – qHTS for Inhibitors of human tyrosyl-DNA phosphodiesterase 1 (TDP1): qHTS in cells in presence of CPT. chicken DT40 Tdp1-/-;hTDP1 cells + 20 nM CPT, ATP luminescence, 48 h. Potency, µM (top dose mostly 46.2 µM), inactives show at the top dose activity change, negative = growth inhibition, most hits filed as inhibitors. 12% of 420,000 active. AID 686979, 2013; note: potency is the fitted concentration of half-maximal effect; % is set by controls: 0 for no effect and ±100 for the full control effect; nearly all actives have a fitted effect of over 55% in size
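Chicken DT40 Tdp1-/- cells complemented with human TDP1, 400 cells/well, exposed to compounds plus 20 nM camptothecin for at least 48 h at 37 C; viability read as ATP content by CellTiter-Glo luminescence.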
IL1B secr inh – qHTS for Inhibitors of Inflammasome Signaling: IL-1-beta AlphaLISA Primary Screen. THP-1 LPS/ATP IL-1B secretion, AlphaLISA, 16 h; stronger effect = lower value. activity change, % at 57.5 µM. 4.7% of 360,000 active; in the data active = activity change below about -50%; inconclusive = mostly about -30% to -49%; note: % is set by controls: 0 for no effect and ±100 for the full control effect
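Secreted IL-1B measured by AlphaLISA bead assay after 16 h compound exposure of THP-1 cells; compounds (final up to 57.5 uM) added 1 h before LPS (250 ng/mL) and ATP (1.25 mM) stimulation; lower signal means less secretion.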
TGFb SMAD3 inh – qHTS for Inhibitors of TGF-b. HepG2 CAGA-GFP TGF-b/SMAD3 reporter, GFP fluorescence, 18 h; TGF-beta stimulated, 500 pg/mL final. Potency, µM (series often up to 46.1 µM), for inactives: at the highest dose activity, negative = inhibition, usual class: inhibitors. 1.2% of 410,000 active; note: potency is the fitted concentration of half-maximal effect; % is set by controls: 0 for no effect and ±100 for the full control effect; nearly all actives have a fitted effect of over 65% in size
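Smad-responsive CAGA-GFP expression was quantified in HEPG2 cells exposed to compounds and 500 pg/mL final TGF-beta for 18 h at 37 degrees C; unstimulated wells defined full inhibition.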
DT40 TDP1 no CPT – qHTS for Inhibitors of human tyrosyl-DNA phosphodiesterase 1 (TDP1): qHTS in cells in absence of CPT; 15% of 420,000 active; DT40 Tdp1-/- hTDP1 cells, no CPT, ATP luminescence, 48 h; AID 686978, 2013; Potency, µM (highest dose often 46.2 µM), inactives show top-dose activity change, negative = growth inhibition, hits mostly inhibitors; note: potency is the fitted concentration of half-maximal effect; % is set by controls: 0 for no effect and ±100 for the full control effect; nearly all actives have a fitted effect of over 55% in size
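Growth kinetics read by CellTiter-Glo luminescence after ≥48 hr at 37 °C. Cells: DT40 Tdp1-/- stably carrying human TDP1, 400 per well, compound exposure in the absence of CPT (DMSO vehicle).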
HepG2 viability – qHTS for Inhibitors of TGF-b: Cytotox Counterscreen; HepG2 CAGA-GFP viability, ATP luminescence, 18 h; Potency, µM (doses to about 46.1 µM), inactives show at the highest dose activity change, negative = cytotoxicity, most hits filed as cytotoxic; 0.76% of 410,000 active; note: potency is the fitted concentration of half-maximal effect
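CellTiter-Glo luminescence gave cytotoxicity after 18 hours at 37 degrees C. The cells were HepG2 CAGA-GFP in 1% FBS DMEM, stimulated with 500 pg/mL TGF-beta after compound addition. %Activity was normalised to no-cell wells (complete cell-killing) and DMSO (no toxicity), and curves were fitted and classified.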
Numbers without * were called inactive; ? = inconclusive; / = not tested or not shown; [ ] = another dose, or the depositor's remark. Sampled rows, rich in hits. Any-hit rate of the full collection: about 19%. Unless noted, calls come from the whole dose curve; as a rule, active = well fitted curve in the direction sought with a large enough effect; inconclusive = small, poorly fitted or top-dose-only effect, or another doubt; inactive = no such curve, though single readings can be large; an effect the other way counts as inactive or inconclusive.

SMILES	TDP1 inh	DT40 TDP1 CPT	IL1B secr inh	TGFb SMAD3 inh	DT40 TDP1 no CPT	HepG2 viability
COc1ccc(NC(=O)CC2C(=O)N(c3ccccc3)C(=O)N2CCc2sccc2C)cc1 (configuration not stated)	1%	?	/	-1%	16µM*	-23%
O=C(CSc1nnc2c(n1)[nH]c1ccc(S(=O)(=O)N3CCOCC3)cc12)Nc1ccccc1Cl	0%	?	14	-12%	-23%	4%
O=C(N/N=C/c1cc(Br)c(O)c(Br)c1O)c1cccnc1	/	21µM*	60	-5%	?	0%
CC1CCC(C(C)C)C(OCC(O)CN2CCCC(C)C2)C1 (configuration not stated)	0%	?	0	-10%	?	-28%
CCc1ccc(N/C(SC)=C(/C#N)C(N)=O)cc1	6%	?	-17	32%	?	40%
O=C(COc1ccccc1)Nc1ccc2nc(SCC(=O)N3CCc4ccccc43)sc2c1	-9%	?	/	10%	?	1%
O=C(Nc1cccc(-c2cn3cccnc3n2)c1)c1cccs1	-1%	-20%	-24	-2%	-27%	-4%
COc1ccc(CCNc2oc(COc3ccc(Cl)cc3)nc2C#N)cc1OC	6%	13µM*	/	?	12µM*	-52%
O=S(=O)(c1ccccc1Br)N(Cc1ccccc1)Cc1ccco1	8%	/	/	?	/	-24%
O=S(=O)(c1ccc(Cl)cc1)c1nc(-c2ccccc2Br)oc1NCc1ccccc1	-2%[12.3 µM]	?	/	-25%	13µM*	1%
COc1ccc(C2/C=C\CN(C(=O)NC34CC5CC(CC(C5)C3)C4)CC(=O)N2Cc2ccc(F)cc2)cc1 (configuration not stated)	7%	23µM*	29	?	?	6%
CCOc1ccccc1NC(=O)Cn1c(=O)n(-c2ccccc2)c(=O)c2c1c1cc(C)ccc1n2C	3%	2%	/	1%	5%	4%
Cc1ccc(C)c(NC(=O)CN(C)C(=O)c2cc(S(=O)(=O)N3CCOCC3)ccc2N2CCCC2)c1	3%	-17%	-1	-8%	-28%	0%
COc1ccccc1OCc1nn[nH]n1	/	1%	13	17%	2%	4%
c1ccc2[nH]c(Cn3nnc4ccccc43)nc2c1	-1%	-29%	33	-1%	-12%	-14%
S=C(NCCc1ccccc1)Nc1ccc(Br)cn1	5%	?	65	7%	15µM*	-14%
O=C(Nc1ncccc1O)c1cccc(S(=O)(=O)N2CCN(c3ccc(F)cc3)CC2)c1	1%	?	4	-5%	?	-3%
Cc1cccc(-n2c(SCC(=O)NCc3ccco3)nc3ccccc3c2=O)c1	4%	10µM*	?	15%	?	-32%
COc1cc2c(-c3ccc(O)cc3)nc3c(c(C)nn3-c3ccccc3)c2cc1OC	?	12µM*	22	-26%	18µM*	-4%
CCC(CC)C(=O)N(C)c1c(C)nc2c(OCc3ccc(C(F)(F)F)cc3)cccn12	/	23µM*	?	-16%	18µM*	-18%
CC(C)c1ccc(NC(=O)Nc2nc(C(N)COCc3ccccc3)cs2)cc1 (configuration not stated)	/	16µM*	?	11µM*	15µM*	10µM*
